MCF10A rereplic – inducers of DNA re-replication in MCF 10A breast cells | hit rate 2.9% among 350,000 | Potency, µM (series often up to 46.1 µM), for the others: at the top dose activity, positive = re-replication, usual class: activators | MCF 10A DNA re-replication, Hoechst nuclear intensity, 48 h; further: potency means the concentration at half of the fitted maximal effect; % of control where 0% means no effect; nearly all actives have a fitted effect of over 50% in size
PINK1 modulator – changes PINK1 expression; PINK1 immunofluorescence, high-content cytometry, 24 h; Potency, µM (top dose mostly 76.6 µM), inactives show at the highest dose activation (PINK1 increase), hits mostly activators; hit rate 0.2% among 410,000; AID 624263; active means well fitted activation curve with a large enough effect; inconclusive means small, poorly fitted or top-dose-only effect; cell line not stated here; further: potency means the concentration at half of the fitted maximal effect; % of control where 0% means no effect; nearly all actives have a fitted effect of over 65% in size
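Decision-based qHTS: stable cells, 24 h exposure to five compound concentrations, CCCP as control. Fixed cells stained for PINK1 plus nuclear, mitochondrial and cell markers, cytometer read.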
S2 tox – cell viability loss in ATXN counter-screen; S2 cells (HEK-293 line with an ATXN2-luciferase reporter) viability, CellTiter-Fluor protease fluorescence, 24 h; Potency, µM (highest dose often 56.7 µM), most hits filed as cytotoxic; hit rate 0.49% among 400,000; further: potency means the concentration at half of the fitted maximal effect; nearly all actives have a fitted effect of over 40% in size
IL-1B inflam inh – blocks inflammasome-driven IL-1 beta release; activity change, % at 57.5 µM; AID 743279; hit rate 4.7% among 360,000; THP-1 LPS/ATP IL-1B secretion, AlphaLISA, 16 h; active compounds read low; in the data active means activity change below about -50%; inconclusive means mostly about -30% to -49%; further: on the % scale 0 is the no-effect control and ±100 the full control effect
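THP-1 cells pretreated 1 hr with compounds (up to 57.5 uM final), then stimulated with LPS (250 ng/mL final) plus ATP (1.25 mM final); secreted IL-1B measured by AlphaLISA after 16 hr, decreased signal indicating inhibition.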
SW480 rerep – inducers of DNA re-replication in SW480 colon cancer cells; hit rate 1.8% among 340,000; AID 624297; Potency, µM (series often up to 46.1 µM), for inactives: at the highest dose re-replication activation, usual class: activators; SW480 DNA re-replication, Hoechst DNA content imaging, 48 h; further: potency means the concentration at half of the fitted maximal effect; % of control where 0% means no effect; nearly all actives have a fitted effect of over 55% in size
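Treated cells incubate 48 hr (37 C, 5% CO2), are stained 40 min with Hoechst, and nuclear fluorescence is enumerated; a rise in nuclei with high DNA signal marks re-replication.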
ATXN2 expr inh – ATXN2 expression inhibition; AID 1745845; HEK-293 ATXN2-luciferase reporter, luminescence, 24 h; Potency, µM (highest dose often 57 µM), for the others: top-dose activity change, negative = inhibition, actives largely listed as inhibitors; hit rate 0.72% among 360,000; further: potency means the concentration at half of the fitted maximal effect; on the % scale 0 is the no-effect control and ±100 the full control effect; nearly all actives have a fitted effect of over 55% in size
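qHTS (up to 57 uM final) was run with 24 h compound exposure of reporter cells at 37 °C. Each well was multiplexed: SteadyGlo luminescence measured ATXN2-luciferase expression after a fluorogenic Gly-Phe-AFC viability readout (25 uM final).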
* marks the source's active call; other numbers are inactive results; i = inactive; ? = inconclusive; . = no result shown; [ ] = dose if it differs, or a comment. Rows were chosen to be rich in hits. Some 7.1% of all compounds tested hit in one or more screens of this group. Unless noted, the call rests on the fitted dose curve; in most records, active means well fitted curve in the direction sought with a large enough effect; inconclusive means small, poorly fitted or top-dose-only effect, or another doubt; inactive means no such curve, though single readings can be large; an effect the other way counts as inactive or inconclusive.

SMILES | MCF10A rereplic | PINK1 modulator | S2 tox | IL-1B inflam inh | SW480 rerep | ATXN2 expr inh
CCOC(=O)C1CCN(C(=O)c2ccc(Cl)c(S(=O)(=O)N3CCOCC3)c2)CC1 | 13µM* | 2.0%[38.3 µM] | i | 26.1 | ? | 6.9%
Cc1c(C(=O)OC/C(O)=C(\C#N)c2nc3ccccc3[nH]2)oc2ccccc12 | 14.6µM* | 1.9% | ? | ? | ? | ?
Cc1ccc(-n2nc(C)c3c(C)c(CCC(=O)Nc4ccc(CN5CCCC5)cc4)c(C)nc32)cc1 | 25.9µM* | -1.9% | ? | -86.1* | ? | ?
N#CC1=C(SCC(=O)c2ccc(Br)cc2)NC2=C(C(=O)CCC2)C1c1ccco1 (centres undefined) | 7.94µM* | -1.0% | i | -7.3 | 12.6µM* | -16.5%
CC[C@@H](C)[C@@H]1CN([C@@H](C)CN2CCC[C@H]2CN2C(N)=NC[C@@H]2Cc2ccccc2)C(=N)N1CCCC1CCCC1 | -10.7% | 0.0% | i | -63.4* | -9.2% | -6.5%
O=C(NCc1ccccc1)C1CCN(C(=O)c2cnn(-c3ccccc3)c2-n2cccc2)CC1 | . | 0.1% | . | . | . | .
CN1CCc2c(sc(NC(=O)c3ccc(S(=O)(=O)N4CCCCCC4)cc3)c2C(N)=O)C1 | 16.4µM* | -1.9% | . | -96.1* | 16.7% | ?
CC(=O)NC(c1ccc(C(C)C)cc1)c1c(O)ccc2ccccc12 (centres undefined) | 18.4µM* | ? | i | -74.9* | ? | 2.0%
CCCn1nc(NC(=O)CC)c2cc3cccc(C)c3nc21 | 1.8% | -2.3% | . | -8.7 | 16.4µM* | .
COc1cccc([C@@H]2Oc3ccc(Br)cc3C(=O)[C@H]2OC(=O)NC2CCCC2)c1 | ? | ? | ? | -61.1* | 13.8%[9.22 µM] | -34.2%
N#Cc1sc2nc(C3CC3)cc(-c3ccc(Cl)cc3)c2c1N | 5.3% | 1.1% | . | 22.9 | ? | -19.4%
COc1ccc(N(C(=O)c2ccccc2F)S(=O)(=O)c2ccc3c(c2)n(C)c(=O)n3C)cc1 | . | 0.7% | i | . | . | 8.2%
OCc1ccccc1CNCc1ccccc1 | -3.5% | -1.3%[38.3 µM] | i | -1.3 | -1.5% | -6.3%
COc1ccc(-c2csc3ncnc(Nc4ccc(OC)c(OC)c4)c23)cc1 | . | -2.1% | ? | . | . | ?
Cc1cc(C)c2c(N)c(C(=O)Nc3ccc(C)c(C)c3)sc2n1 | ? | 11.5% | i | -5.4 | ? | 63.9%
O=C(Nc1ccncc1)Nc1ccncc1 | -8.7% | 0.5% | i | 29.3 | -4.9% | 0.1%
O=C(/C=C/c1ccccc1)c1ccc2c(c1)OCO2 | ? | 26.1% | i | -7.4 | ? | .
CC(=O)c1ccc(NC(=O)NC2CCCCCCC2)cc1 | 5.8% | 1.9% | i | -66.0* | 2.1% | 73.0%
C=CCn1c(O)c(/C=C2\C=NN=C2c2ccccc2)sc1=S | ? | 0.0% | i | -58.8* | 9.6% | -10.5%
O=C(CNC(=S)N(Cc1ccccc1F)C1CCCCC1)NCC1CCCO1 (centres undefined) | 1.2% | 1.5% | i | -68.2* | 27.9% | -29.6%
CN1CCN(C(c2cccc(C(F)(F)F)c2)c2nnnn2Cc2ccccc2)CC1 (centres undefined) | -5.4% | -3.5%[38.3 µM] | i | -54.2* | 17.7% | -8.1%
C[C@@H](NCCCn1cnc2c(OCc3ccccc3)ncnc21)c1cccc2ccccc12 | ? | -1.0% | ? | -26.7 | 9.7% | ?
C/C(=N\NC(N)=S)c1ccc2c(c1)OCCO2 | 0.3% | 0.8% | ? | 3.4 | -9.1% | 1.1%
Cc1sc2ncn(CC(=O)N(C)c3cccc(C(F)(F)F)c3)c(=O)c2c1S(=O)(=O)N1CCN(c2ncccn2)CC1 | . | -0.7% | i | . | . | -2.5%
CC(C)C(=O)NC(c1cccc([N+](=O)[O-])c1)c1ccc2cccnc2c1O (centres undefined) | ? | 1.4% | ? | 84.3 | 28.7%[9.22 µM] | 2.67µM*
SMILES | MCF10A rereplic | PINK1 modulator | S2 tox | IL-1B inflam inh | SW480 rerep | ATXN2 expr inh
O=C(C[n+]1ccc(Cl)c2ccc(Cl)cc21)c1ccc(F)cc1 | . | -0.7% | . | . | . | .
O=C(c1cc2cc(Cl)ccc2[nH]1)N1CCN(Cc2ccc3c(c2)OCO3)CC1 | ? | 5.2% | i | -63.6* | ? | .
CN(Cc1ccccc1)C1=CC(=[N+]2CCCCC2)CC(C)(C)C1 | ? | ? | i | -69.7* | 23.9% | ?
COC(=O)c1ccccc1-c1ccc(/C=N/Nc2nc(N3CCCC3)nc(N3CCCC3)n2)o1 | ? | 3.8% | ? | -90.7* | ? | ?
CC(=O)Nc1cccc(-c2nc3ccccc3s2)c1 | -14.3% | 3.5% | ? | -21.1 | -2.5% | 17.1%
CN(C)CCCNC(=O)/C(=C\c1ccc(-c2cccc([N+](=O)[O-])c2)o1)NC(=O)c1ccccc1 | 3.3% | 0.8% | i | -118.6* | ? | -8.6%
CCCN(CCC)S(=O)(=O)c1ccc2c(c1)N(CC(=O)NC(C)c1ccccc1)C(=O)CS2 (centres undefined) | . | -1.5% | . | . | . | .
O=C(Nc1ccncc1)c1ccc2c(c1)OCCO2 | -1.1% | -2.0% | i | 2.3 | -9.2% | 1.9%
CCCCCCCC(=O)N/N=C/c1ccc([N+](=O)[O-])o1 | ? | 6.2% | ? | 13.5 | ? | .
COc1ccccc1NC(=O)C(C)Sc1nnc2ccc3ccccc3n12 (centres undefined) | . | 3.1% | ? | . | . | 5.9%
C[C@@H]1CN([C@@H](C)CO)S(=O)(=O)c2ccc(C#CC3CCCCC3)cc2O[C@@H]1CN(C)Cc1cccnc1 | . | 3.4% | ? | -66.3* | . | 28.2µM*
CNc1nc(SCc2ccccc2Cl)nc2c1CCCC2 | 18.4µM* | ? | i | -18.4 | -0.1%[9.22 µM] | -19.7%
O=C1NC(=S)S/C1=C\C=C\c1ccc([N+](=O)[O-])o1 | 30.0% | 6.2% | 8.91µM* | -98.3* | ? | ?
Cc1ccc(C)c(CN2C(=O)c3ccccc3S(=O)(=O)c3ccc(C(=O)N4CCN(c5ccccc5)CC4)cc32)c1 | . | 3.8% | . | . | . | .
CC(NC(=O)[C@H](Cc1c[nH]c2ccccc12)NC(=O)[C@@H]1Cc2ccccc2CN1)c1ccccc1 (some centres undefined) | 12.6% | 1.1% | i | -16.8 | 0.0% | -5.8%
COc1ccccc1NC(=O)c1cc2ccccc2o/c1=N\O | 7.7% | 2.5% | i | -17.7 | 0.6% | 5.0%
Oc1ccccc1-c1nc(/C=C/c2ccccc2Cl)nn1-c1ccccc1 | . | 5.1% | i | . | . | 12.4%
CCOc1ccc(C(=O)Nc2c(C(=O)c3ccc(OC)cc3)oc3ccccc23)cc1 | . | -0.6% | i | . | . | 2.5%
O=C(NC1CC(=O)N(c2ccc(F)cc2)C1)c1cc2ccccc2o1 (centres undefined) | . | -0.2% | . | . | . | .
COc1cccc(N2CCc3c(C)nc4ccc(Cl)cc4c32)c1 | ? | ? | . | -96.3* | ? | ?
CCc1ccc(Nc2n[n+](-c3ccccc3)c(-c3c(Cl)cccc3Cl)s2)cc1 | ? | ? | 10µM* | -91.8* | ? | 10µM*
Cc1cccc(C(=O)N/N=C/c2ccc[nH]2)c1 | 0.1% | 4.3% | i | 0.0 | -1.3% | 15.2%
O=C(CSc1nc2ccccc2s1)NNC(=O)Nc1ccc(Cl)c(Cl)c1 | ? | -0.7% | i | 11.3 | 14.6% | 2.9%
